# Source: PMC5540273 (PLoS ONE, 2017)
# Experiments:
# Details in all cases: concentration: 1 μM, replicates: in singlicate; n = 1
# SRPK3 = system: SRPK3
# STK16 = system: STK16
# STK33 = system: STK33
# STK35 = system: STK35
# STK36 = system: STK36
# STK39 = system: STK39
# SYK = system: SYK
# SgK110 = system: SgK110
# TAK1 = system: T1, TAK1
# T1 construct: gene MAP3K7
# TAOK1 = system: TAOK1
# TAOK2 = system: TAOK2
# TAOK3 = system: TAOK3
# TBK1 = system: TBK1
# TEC = system: TEC
# TESK1 = system: TESK1
# TGFBR1 = system: TGFBR1
# TGFBR2 = system: TGFBR2
# TIE1 = system: TIE1
# TIE2 = system: T2, TIE2
# T2 construct: gene TEK
# TLK1 = system: TLK1
# 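Note: KINOMEscan kinase panel screen.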
Structure (SMILES),%Inh (SRPK3) [%],%Inh (STK16) [%],%Inh (STK33) [%],%Inh (STK35) [%],%Inh (STK36) [%],%Inh (STK39) [%],%Inh (SYK) [%],%Inh (SgK110) [%],%Inh (TAK1) [%],%Inh (TAOK1) [%],%Inh (TAOK2) [%],%Inh (TAOK3) [%],%Inh (TBK1) [%],%Inh (TEC) [%],%Inh (TESK1) [%],%Inh (TGFBR1) [%],%Inh (TGFBR2) [%],%Inh (TIE1) [%],%Inh (TIE2) [%],%Inh (TLK1) [%]
Cc1c2ccc(N(C)c3ccnc(Nc4cccc(S(N)(=O)=O)c4)n3)cc2nn1Cc1ccccc1.Cl.Cl [GW787226],2,55,0,0,39,0,60,2,4,0,72,0,35,11,15,0,63,92.2,77,0
COc1ccc(COc2cc(-n3cnc4ccccc43)sc2C(N)=O)cc1 [GSK1024304],17,0,13,0,0,0,26,0,0,0,0,0,0,12,20,0,0,11,0,0
COc1ccc(Nc2nccc(N3CCC(NC(=O)Nc4cccc(C(C)=O)c4)C3)n2)cc1 (stereo not drawn) [GSK1379731],0,14,0,0,0,0,1,0,0,0,0,0,0,0,30,0,0,0,0,0
O=C1Cc2cc(Nc3nc(NCc4cccc(S(=O)(=O)C(F)(F)F)c4)ncc3C(F)(F)F)ccc2N1,6,0,7,3,0,5,6,22,5,0,0,0,0,0,0,0,2,0,0,0
CCCCCc1nc2c(N)ncnc2n1CCCCC [SKF-97255],0,9,0,0,0,7,20,3,0,0,18,0,42,6,14,3,11,0,19,0
Nc1nccc(-c2c(-c3ccc(F)cc3)ncn2C2CCN(CC(F)(F)F)CC2)n1 [SB-236560],6,0,0,0,26,0,0,0,21,0,0,0,0,8,0,32,6,25,0,11
O=c1cc(N2CCOCC2)nc2n(Cc3cccc(F)c3)ccn12 [GSK2297430],7,14,0,18,0,0,11,0,0,0,0,0,0,0,19,0,13,7,0,6
O=c1cc(N2CCOCC2)nc2n(Cc3cccc4ccccc34)ccn12 [GSK2333389],0,0,0,2,0,0,2,0,0,0,0,0,0,0,0,17,1,11,0,0
Fc1ccc(-c2ncn(CCCN3CCOCC3)c2-c2cccnc2)cc1 [SB-211743],0,0,0,1,0,0,32,17,0,0,34,0,43,9,5,26,12,9,0,0
